# Experimental data taken from PubChem BioAssay AID463173 (ICCB-Longwood Screening Facility, Harvard Medical School, 2010).
# Among all 52,000 compounds or so, about 4,300 (8.3%) were called active. This is one part of a sample in which actives are shown more often than they occur. A number with no mark means an inactive call. Rule as the data show it: active = survival mostly below about 52% (no sharp cut-off); inactive = mostly above about 56%.
# Tested on: DeltatarO mutant
# Experiment: S. aureus survival, RN4220 and DeltatarO strains – OD600, teichoic acid synthesis inhibitors, primary screen (AID 463173)
# Settings: S. aureus RN4220 wild type/DeltatarO growth, OD600, 18 h, hits give low values, screened at 18.75 µg/mL (by protocol)
row,SMILES,survival
1,O=C(Nc1cccc(C(F)(F)F)c1)c1cccc(C(=O)Nc2cccc(C(F)(F)F)c2)c1,84%
2,Cc1ccc2c(CNCc3cccc(Cl)c3)c(C(=O)O)n(Cc3ccc(F)cc3Cl)c2c1,70%
3,CCOC(=O)/C(C#N)=C/c1ccc(-c2ccc(Br)cc2)o1,81%
4,Cc1ccc(OCC(=O)Nc2cccc(OCc3cc(=O)n4cccc(C)c4n3)c2)cc1C,122%
5,Cc1ccc(Cl)cc1-n1ncc2c(Nc3ccc4c(c3)OCCO4)ncnc21,82%
6,Cc1oc(-c2ccc(C(=O)NCc3ccccc3)cc2)nc1CS(=O)(=O)c1ccccc1,88%
7,CCOc1ccc(-n2c(=O)c3c(C)c(C)sc3n(Cc3ccc(C(C)(C)C)cc3)c2=O)cc1,52% (active)
8,COc1ccc(CNC(=O)c2nc(SCc3ccccc3F)ncc2Cl)cc1,81%
9,COc1ccc(Br)cc1CNC(=O)c1ccc2c(c1)nc1n2CCC(C)C1 (stereo not drawn),75%
10,CCCc1cc(N2CCN(c3ccccc3F)CC2)n2cnnc2n1,75%
11,Cc1ccccc1Cn1c(=O)n(CC2CCC(C(=O)N3CCC(C)CC3)CC2)c(=O)c2sccc21 (stereo not drawn),73%
12,COc1cccc(N2CCN(C(=O)CCc3c(C)nc4c(c3C)c(=O)n(C)c(=O)n4C)CC2)c1,98%
13,COc1ccc(CCNC(=O)CN2C(=O)COc3ccc(C)cc32)cc1OC,45% (active)
14,CCc1nn(CC(=O)NCc2ccc(C)cc2)c(=O)c2cc3occc3n12,105%
15,Cc1cc(C)c(S(=O)(=O)Nc2ccc(-c3ccc(N4CCCCCC4)nn3)cc2)c(C)c1,84%
16,CCN(c1ncnc2c1cnn2-c1cc(Cl)ccc1C)C1CCCCC1,73%
17,CC(NC(=O)c1ccc2c(c1)N(Cc1ccc(Cl)cc1)C(=O)CS2)c1ccccc1 (stereo not drawn),48% (active)
18,CC(C)NC(=O)Nc1ccc2c(c1)N(C)C(=O)c1ccccc1S2,117%
19,CCOC(=O)C1CCCN(S(=O)(=O)c2cc(Br)cc3c2N(C(C)=O)CC3)C1 (stereo not drawn),72%
20,CC1CCc2c(sc(NC(=O)c3ccc(Cl)cc3Cl)c2C#N)C1 (stereo not drawn),71%
21,CCc1ccc(C2C(C(=O)Nc3ccccc3)=C(C)Nc3c(C(=O)Nc4ccc(C)cc4)cnn32)cc1 (stereo not drawn),17% (active)
22,CC(C)c1nc2ccccn2c1NC1CCCCC1,102%
23,CCC(=O)NCc1nc2ccccc2n1Cc1ccccc1,122%
24,COCCCN1C(=O)c2[nH]nc(-c3ccccc3O)c2C1c1ccc(OCc2ccccc2)cc1 (stereo not drawn),8% (active)
25,Cc1ccc(C)c(N2CCN(S(=O)(=O)c3ccc4c(c3)n(C)c(=O)c(=O)n4C)CC2)c1,76%

row,SMILES,survival
1,CN1C(=O)Cc2cc(S(=O)(=O)NCc3ccccc3Cl)ccc21,90%
2,Cc1ccc(NC(=O)CCCn2c(=O)c3cccn3c3ccccc32)cc1Cl,68%
3,COc1ccc(N(C(=O)c2ccco2)C(C(=O)NC2CCCC2)c2cc(OC)c(OC)c(OC)c2)cc1 (stereo not drawn),84%
4,COc1ccc(-c2nnc(SCc3cccc(Cl)c3)o2)cc1,22% (active)
5,COc1ccccc1N1CCN(C(=O)CSc2n[nH]c(-c3ccccc3)n2)CC1,88%
6,COc1ccc(CN(C(=O)Nc2cccc(Cl)c2)c2ccccn2)cc1OC,92%
7,Cc1ccc2nc(/C(C#N)=C/c3ccc(-c4ccc(C(=O)OC(C)C)cc4)o3)[nH]c2c1,36% (active)
8,CCc1cccc(Nc2c3c(nc4ncnn24)CCC3)c1,95%
9,CC1CCc2nc3ncn(Cc4ccccc4F)c(=O)c3cc2C1 (stereo not drawn),66%
10,CC1=C(C#N)C(c2cccc(Oc3ccccc3)c2)C2=C(CCCC2=O)N1 (stereo not drawn),54%
11,COc1ccc(NC(=O)c2c(NC(=O)COc3ccc(Cl)cc3)sc3c2CCCCC3)cc1,135%
12,CCc1ccccc1NC(=O)CSc1nc2ccccc2nc1Cc1cccc(OC)c1,86%
13,COc1cccc(NC(=O)c2oc3ccccc3c2NC(=O)c2cc3ccccc3o2)c1,51%
14,CCNC(=O)c1ccc2nc(Cc3ccccc3)oc2c1,101%
15,CC(C)(C)OC(=O)N1CCC(c2c(C(=O)NC3CCCCC3)cnn2-c2ccc(F)cc2F)CC1,76%
16,O=c1c2ccccc2nc(-c2ccccc2)n1CCCn1ccnc1,107%
17,CCOc1ccc(NC(=O)N2CC=C(c3c[nH]c4ccccc34)CC2)cc1,83%
18,Cc1ccc(S(=O)(=O)Nc2cccc(-c3ccc(N4CCC(C)CC4)nn3)c2)s1,-1% (active)
19,COc1ccc(C2C=C(c3cccc(OC)c3)Nc3c(C(=O)Nc4ccccc4)cnn32)cc1 (stereo not drawn),52%
20,CN1CCSc2ccc(C(=O)NCc3ccccc3F)cc21,134%
21,CC(=O)c1cc(-c2ccc(F)cc2)n(CCC(=O)NCc2ccc(C)cc2)c1C,73%
22,Cc1ccc(Cl)cc1NC(=O)c1cc(-c2ccc3c(c2)OCCO3)on1,34% (active)
23,CCC(=O)Nc1sc2c(c1C(=O)Nc1ccc(Br)cc1)CCCCC2,135%
24,O=C(O)CCc1ccc(-c2ccc(Cl)cc2)n1-c1cccc(C(F)(F)F)c1,23% (active)
25,COc1ccc(NC(=O)c2nn(C)c3c2CS(=O)(=O)c2ccccc2-3)cc1Cl,56% (active)

row,SMILES,survival
1,COC(=O)CN1C(=O)CSc2ccc(S(=O)(=O)Nc3cccc(C)c3)cc21,101%
2,O=C(O)CCc1ccc(-c2ccccc2)n1-c1ccc(C(=O)O)cc1,131%
3,CCCCNc1nc2ccccc2c2nc(-c3ccccc3)nn12,-1% (active)
4,COc1ccc(OC)c(CNC(=O)c2ccc(-c3nc(CSc4ccccc4)c(C)o3)cc2)c1,120%
5,CCOc1ccc(C(=O)N2CCc3cc(OC)c(OC)cc3C2COc2ccc3c(C)cc(=O)oc3c2)cc1OCC (stereo not drawn),57%
6,COc1ccc(NC(=O)c2c(C)oc3ccc(O)c(CN4CCCC(C)C4)c23)cc1Cl (stereo not drawn),52% (active)
7,CC1CCN(c2nc(-c3ccc(Br)cc3)nc3ccccc23)CC1,82%
8,CCC(=O)N1CCc2cc(Br)cc(S(=O)(=O)CCC(=O)N3CCN(c4cccc(C)c4)C(C)C3)c21 (stereo not drawn),65%
9,CC(=O)c1cccc(NC(=O)C2CCN(c3ncnc4c3nc3n4CCCCC3)CC2)c1,84%
10,Cc1cccc(NC(=O)C2CCCN(c3nnc(-n4c(C)ccc4C)s3)C2)c1C (stereo not drawn),75%
11,COc1ccccc1OCC(=O)N(Cc1cccs1)C1CCS(=O)(=O)C1 (stereo not drawn),53%
12,Cc1ccc(C(=O)N(Cc2ccco2)Cc2ccco2)cc1,61%
13,Cc1cccc(NC(=O)CN(C)S(=O)(=O)c2cnc[nH]2)c1C,97%
14,CCCCN(CC)CCCNC(=O)c1cn(C)c(=O)c2c1c1ccccc1n2C,139%
15,CCCCC(CC)C(=O)Nc1nnc(C(C)C)s1 (stereo not drawn),91%
16,COc1ccc(-c2nc3ccccc3o2)cc1NC(=O)c1cccnc1,45% (active)
17,O=C(Nc1ccc2c(c1)oc1ccccc12)c1cccs1,69%
18,CCN(CC)S(=O)(=O)c1ccc2c(c1)N(CC(=O)N(C)Cc1ccccc1)C(=O)CO2,82%
19,CCn1c(=O)cc(OCC(=O)NCc2ccccc2OC)c2ccccc21,60%
20,COc1ccc(Nc2nnc(-n3nc(C)cc3C)c3ccccc23)cc1,85%
21,Cc1cc(N2CCN(c3cccc(C)c3C)CC2)n2nc(C)c(-c3ccc(Cl)cc3)c2n1,87%
22,CCOC(=O)c1c(NC(=O)COc2c(C)cc(Cl)cc2Cl)sc2c1CCCC2,53%
23,CCc1cccc(NC(=O)CCNS(=O)(=O)c2cccc3nonc23)c1,97%
24,Cc1c(C(=O)Nc2cccc(Cl)c2)oc2ccc(S(=O)(=O)N(C)C3CCCCC3)cc12,71%
25,N#CCSc1nc(N)cc(N)n1,52% (active)

row,SMILES,survival
1,COc1ccc(NC(=O)Nc2nnc(N3CCCCCC3)s2)cc1,72%
2,Cc1ccc(Nc2nc3nonc3nc2Nc2cccc(C(F)(F)F)c2)cc1Cl,-1% (active)
3,COc1ccccc1/C=C/c1nc(C#N)c(NC(C)c2ccccc2)o1 (stereo not drawn),70%
4,COc1ccc(CNC(=O)c2ccc(-c3nc(CSc4ccccc4)c(C)o3)cc2)c(OC)c1,85%
5,Cc1ccc(CNC(=O)Cc2c(C)c3c(cc(C)c4c(C)coc43)oc2=O)cc1,100%
6,COc1ccc(OC)c(Nc2nc3ccccc3nc2-n2nc(C)cc2C)c1,16% (active)
7,COc1ccc(Br)cc1CNC(=O)CCCn1c(=O)c2cccn2c2cccnc21,106%
8,COc1ccc(C2C=C(c3ccccc3)Nc3nc(NS(=O)(=O)c4ccccc4)nn32)cc1 (stereo not drawn),25% (active)
9,COCCCNc1nc2c(-c3ccccc3)nnn2c2ccccc12,78%
10,Cc1cc(C)cc(NC(=O)CN(C)S(=O)(=O)c2ccc3c(c2)CCC(=O)N3)c1,90%
11,O=C(Nc1ccc(Br)cc1)c1cc(-c2cccs2)nc2ccccc12,83%
12,O=C(Nc1ccc(C(F)(F)F)cc1)c1cc(S(=O)(=O)N2CCCc3ccccc32)ccc1F,101%
13,N#C/C(=C\c1ccc(Cl)cc1)c1nc2ccccc2[nH]1,57%
14,Cc1nn(CC(=O)NCc2ccco2)c(=O)c2nn(-c3ccccc3)c(C)c12,92%
15,Cc1ccc(-c2ccc(C#N)c(=O)n2CC(=O)N2CCNC(=O)C2(C)C)cc1,88%
16,Cc1cccc(N2CCN(C(=O)c3ccc4nc(N5CCC(C)CC5)sc4c3)CC2)c1C,1% (active)
17,O=S(=O)(c1ccccc1)c1nnn2c1nc(NC1CCCCCC1)c1sccc12,72%
18,Cc1ccc2nc(-c3cccs3)c(Nc3ccc4c(c3)OCCO4)n2c1,99%
19,CCOc1ccc(-c2cn3c(n2)sc2cc(C(=O)NCCCN4CCCCCC4)ccc23)cc1,-2% (active)
20,CSc1ncc(Cl)c(C(=O)Nc2nc3ccc(F)cc3s2)n1,98%
21,Cc1ccc(Cl)cc1N1CCN(C(=O)c2ccc3nc(N4CCC(C)CC4)sc3c2)CC1,29% (active)
22,Cc1cccc(S(=O)(=O)c2cn(Cc3ccccc3)c3cc(N4CCCCC4)c(F)cc3c2=O)c1,82%
23,Cc1cccc(NC(=O)C2CCCN(S(=O)(=O)c3cccc4nonc34)C2)c1 (stereo not drawn),92%
